Values without a mark were called inactive. No rule for the calls is given here.
The molecules below were run on HIV-1 nucleocapsid protein NCp7 (binding to TG oligonucleotide) (assay: HIV Nucleocapsid (AID 346;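 also: potency is for inhibitors that block NC binding and lower polarization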)). Conditions: HIV-1 NC / fluorescein-TGTGTGTG probe, fluorescence polarization.
Outline: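 NCp7 100 nM + fluorescein TG4xF 10 nM; Hepes pH 7.5/250mM NaCl/1uM ZnCl2/0.004% PEG 20000; 1 hr RT; FP, 45 s exposure; oligo-only wells as negative control.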
Molecule `CN(C)c1ccc(-c2cncnc2NCCc2cnc[nH]2)cc1` has a Potency of over 20 µM. For `Cc1ccccc1-c1ccc2ncnc(N(C)Cc3ccco3)c2c1`, the Potency was over 20 µM. In the case of `Cc1ccccc1-c1nc(N2CCN(C)CC2)c2ccccc2n1`, the Potency is reported as over 20 µM. For `c1ccc(C(c2ccccc2)N2CCC3(CCNCC3)CC2)cc1`, the Potency was over 20 µM. In the case of `CS(=O)(=O)N1CCC[C@@]2(CCN(c3ccccn3)C2)C1`, the Potency is reported as over 20 µM. `COc1ccc(-c2nc3cnc(Nc4ccccc4)nc3n(C[C@H]3CCCO3)c2=O)cc1` gave a Potency of over 20 µM. Work on `COCC(=O)N1CCC2(CCCN(Cc3ccccc3OC)C2)CC1` yielded a Potency of over 20 µM. In the case of `CN(C)C(=O)c1ccc(-c2ccc3ncnc(Nc4ccccc4)c3c2)cc1`, the Potency is reported as over 20 µM. `COc1ccccc1CN1CC[C@@]2(CCCN(C(C)=O)C2)C1` was tested, and the Potency was over 20 µM. For `O=C(c1cnccn1)N1CCC[C@@]2(CCN(C(c3ccccc3)c3ccccc3)C2)C1`, the Potency was over 20 µM. With `COCCNc1nc(-c2ccccc2CN(C)C)nc2ccccc12` the Potency was over 20 µM. `FC(F)(F)c1ccccc1-c1cncnc1NCc1ccccc1` was tested, and the Potency was over 20 µM. `COc1ccc(CNc2ncncc2-c2ccccc2C(F)(F)F)c(OC)c1` showed a Potency of over 20 µM. `COCCn1c(=O)c(-c2cccs2)nc2cnc(OC)nc21` gave a Potency of over 20 µM. Work on `Cc1noc(C)c1C(=O)N1CCC2(CC1)CCN(c1ncccn1)CC2` yielded a Potency of over 20 µM. `N#Cc1cccc(NC(=O)N2CCCC3(CCN(C(=O)c4csnn4)CC3)C2)c1` gave a Potency of over 20 µM. With `COc1cccc(Nc2ncc3ncc(=O)n(C)c3n2)c1` the Potency was over 20 µM. `N#Cc1ccc(CN2CC3(CCN(C(=O)c4cnccn4)CC3)C2)cc1` was tested, and the Potency was over 20 µM. In the case of `Fc1ccc(Nc2ncncc2-c2ccoc2)cc1`, the Potency is reported as over 20 µM. With `Cc1noc(C)c1C(=O)N1CCC[C@@]2(CCN(C(c3ccccc3)c3ccccc3)C2)C1` the Potency was over 4 µM. `COCCn1c(=O)c(-c2cc(F)cc(F)c2)nc2cnc(N3CCOCC3)nc21` was tested, and the Potency was over 20 µM. For `COCCn1c(=O)c(-c2ccccc2)nc2cnc(OC)nc21`, the Potency was over 20 µM. For `COc1ccc(C(=O)N2CCC[C@@]3(CCN(Cc4ccccc4OC)C3)C2)cc1`, the Potency was over 20 µM. For `COCC(=O)N1CCC[C@@]2(CCN(c3ccccc3)C2)C1`, the Potency was over 20 µM. Molecule `O=C(Nc1ccccc1)N1CCC2(CC1)CCN(C(=O)c1ccncc1)CC2` has a Potency of over 20 µM. With `CCNc1ncc2ncc(=O)n(CCOC)c2n1` the Potency was over 20 µM. `CN(C)c1ncc2nc(-c3ccc(Cl)cc3)c(=O)n(Cc3cccs3)c2n1` was tested, and the Potency was over 4 µM. For `COc1cccc(-c2nc(NCc3cccs3)c3ccccc3n2)c1`, the Potency was over 20 µM. Work on `Cc1cccc(CNc2cc(-c3cccc(NS(C)(=O)=O)c3)ncn2)c1` yielded a Potency of over 20 µM. In the case of `CN1CCN(c2ncc3ncc(=O)n(C4CC4)c3n2)CC1`, the Potency is reported as over 20 µM. With `Cc1nc2cnc(Oc3cccc(Cl)c3)nc2n(C[C@H]2CCCO2)c1=O` the Potency was over 20 µM. Work on `COc1ccc(Oc2ncc3nc(CCc4ccccc4)c(=O)n(C)c3n2)cc1` yielded a Potency of over 20 µM. `CNc1ncncc1-c1ccccc1OC` showed a Potency of over 20 µM. `CS(=O)(=O)Nc1cccc(-c2nccc(NCc3ccccc3)n2)c1` was tested, and the Potency was over 20 µM. With `COc1ccccc1CCn1c(=O)c(-c2cccc(Cl)c2)nc2cncnc21` the Potency was over 20 µM. In the case of `c1ccc2c(NC3CC3)nc(-c3ccoc3)nc2c1`, the Potency is reported as over 20 µM. In the case of `COc1ncc2nc(CCc3ccccc3)c(=O)n(-c3ccccc3)c2n1`, the Potency is reported as over 20 µM. `COc1ccc(C(=O)N2CCC3(CCCN(C(=O)Nc4cccc(C#N)c4)C3)CC2)cc1` gave a Potency of over 20 µM. `COc1ccc(-n2c(=O)cnc3cnc(N4CCOCC4)nc32)cc1` showed a Potency of over 20 µM. For `Cc1nc2cnc(N3CCNCC3)nc2n(CCC#N)c1=O`, the Potency was over 20 µM.

Source: PubChem BioAssay (NCATS)
Potency is read from the fitted curve at half-maximal effect.
